Screens as filed in PubChem BioAssay.
IDE exosite inh: insulin-degrading enzyme (human) exo-site inhibition; z-score at 20 µM; 17,000 compounds, 6.3% hits; purified IDE, FL-6b probe fluorescence polarization; active compounds read low;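 active = z-score of -3 or lower, meaning strong loss of probe binding signal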;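 also: His-tagged human IDE residues 42-1019 made in E. coli with 30 nM FL-6b probe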
Numbers stand for hits; – = inactive; ! = not active in a repeat. This is one part of a sample in which hits are shown more often than they occur.

SMILES	IDE exosite inh
COc1ccccc1C#Cc1ccc([C@H]2[C@@H](CO)N3CCCCN(CCC(F)(F)F)C[C@H]23)cc1	-12
O=C(NC1CCCC1)N1CC(=O)N2[C@H](CO)[C@H](c3ccc(-c4ccccc4)cc3)[C@@H]2C1	-5.7
O=C(CCN1CCCCC1)N[C@@H]1CC[C@H](CCn2cc(-c3cccc(F)c3)nn2)O[C@@H]1CO	–
C(=C\c1ccc(C2[C@@H]3CN(Cc4nccs4)C[C@H]2N3)cc1)/c1ccccc1 (stereo not given in full)	–
COc1ccc(C#Cc2ccc([C@H]3[C@H](CO)N4CCCCN(C)C[C@@H]34)cc2)cc1	–
COCC(=O)N1CC(=O)N2[C@H](C1)[C@H](c1ccc(C#CC(C)C)cc1)[C@@H]2CO	–
CCS(=O)(=O)N1CC(=O)N2[C@H](CO)[C@@H](c3ccc(C4=CCCCC4)cc3)[C@@H]2C1	–
O=C(Nc1ccccc1)N1CC(=O)N2[C@H](CO)[C@@H](c3ccc(C#CC4CCCCC4)cc3)[C@@H]2C1	–
CC(=O)N1CCCCN2[C@@H](CO)[C@@H](c3ccc(C#Cc4ccccc4F)cc3)[C@@H]2C1	–
Cc1cccc(-c2ccc([C@H]3[C@H](CO)N4C(=O)CN(C(=O)NC5CCCCC5)C[C@@H]34)cc2)c1	-16
CCN1CC(=O)N2[C@H](C1)[C@@H](c1ccc(-c3ccccc3F)cc1)[C@@H]2CO	–
COc1ccc(-c2ccc([C@H]3[C@H](CO)N4C(=O)CN(C(=O)C5CCCC5)C[C@@H]34)cc2)cc1	–
COc1ccccc1-c1ccc([C@H]2[C@@H](CO)N(C(=O)C3CCC3)[C@H]2C#N)cc1	–
CN1CCCCN2[C@@H](CO)[C@@H](c3ccc(C#Cc4ccccc4F)cc3)[C@@H]2C1	-5
O=C(c1ccncc1)N1CC(=O)N2[C@H](C1)[C@@H](c1ccc(-c3ccccc3F)cc1)[C@@H]2CO	-7.36
N#C[C@@H]1[C@@H](c2ccccc2-c2cccc(F)c2)[C@H](CO)N1C(=O)C1CC1	–
COc1cccc(S(=O)(=O)Nc2ccc3c(c2)[C@H]2C[C@@H](CC(=O)NC4CCCCC4)O[C@@H](CO)[C@H]2O3)c1	–
COc1ccc2c3c(n(C)c2c1)[C@H](CO)N(Cc1nccs1)CC31CCN(CC2CCCC2)CC1	–
Cc1noc(C)c1S(=O)(=O)Nc1ccc2c(c1)C(=O)N([C@@H](C)CO)C[C@@H](C)[C@@H](CN(C)C(=O)Nc1cccc3ccccc13)OCCCC[C@H](C)O2	–
C/C=C/c1cccc(-c2nc(C(=O)NCc3cccc(OC)c3)cc3c2[C@@H](CCO)N([S@](=O)C(C)(C)C)C3)c1	–
COc1ccc(-c2ccc([C@@H]3[C@@H](CO)N4C(=O)CN(C(=O)Cc5ccccn5)C[C@H]34)cc2)cc1	–
N#Cc1cccc(-c2ccc3c(c2)[C@@H]2[C@@H](CCN2C(=O)CN2CCOCC2)[C@@H](CO)N3)c1	–
CC=Cc1ccc2n(c1=O)C[C@H]1[C@H](CO)[C@@H](C(=O)NCC3CC3)[C@@H]2N1C(=O)Nc1cc(F)ccc1F (mixture of isomers)	–
Cc1ccc(-c2ccc([C@H]3[C@@H](CO)N4C(=O)CN(C(=O)c5ccccc5)C[C@@H]34)cc2)cc1	–
COc1cccc(-c2ccc([C@H]3[C@H](CO)N4C(=O)CN(C(=O)C5CCCCC5)C[C@@H]34)cc2)c1	-5.6
SMILES	IDE exosite inh
OC[C@@H]1[C@H](c2ccc(-c3ccccc3F)cc2)[C@@H]2CN(Cc3ccncc3)CCCCN12	–
CCS(=O)(=O)N1CC(=O)N2[C@H](CO)[C@@H](c3ccc(-c4ccccc4)cc3)[C@H]2C1	–
CCCNC(=O)N1CC(=O)N2[C@H](CO)[C@@H](c3ccc(C#Cc4ccccc4)cc3)[C@@H]2C1	-6.85
O=C(O)[C@H]1[C@H](CO)[C@H]2Cn3c(ccc(-c4ccccc4F)c3=O)[C@H]2N1Cc1ccccc1	–
COc1ccc(C#Cc2ccc([C@H]3[C@H]4CN(C(=O)Nc5ccccc5)CCCCN4[C@H]3CO)cc2)cc1	–
CN(C)C(=O)c1ccc(-c2ccccc2[C@@H]2[C@@H](C#N)N(C(=O)C3CCCCC3)[C@@H]2CO)cc1	–
O=C(c1ccc(F)cc1)N1CCCCN2[C@@H](CO)[C@H](c3ccc(C#CC4(O)CCCC4)cc3)[C@@H]2C1	–
OC[C@H]1[C@H](c2ccc(-c3ccccc3F)cc2)[C@H]2CN(Cc3ccncc3)CCCCN21	-3.27
COc1cccc(CNC(=O)C[C@@H]2CC[C@@H]3[C@@H](COc4ccc(NC(=O)c5cccs5)cc4C(=O)N3C)O2)c1	–
N#C[C@H]1[C@H](c2ccc(-c3ccccc3F)cc2)[C@@H](CO)N1C(=O)C1CCC1	–
CN1CCCCN2[C@H](C1)[C@@H](c1ccc(/C=C/c3ccccc3)cc1)[C@@H]2CO	–
CCC(=O)N1CCCCN2[C@H](CO)[C@H](c3ccc(-c4ccc(F)cc4)cc3)[C@@H]2C1	–
CCCNC(=O)N1CC(=O)N2[C@H](C1)[C@H](c1ccc(-c3ccc(F)cc3)cc1)[C@@H]2CO	–
O=C(NC[C@H]1[C@H](c2ccccc2)[C@H](CO)N1Cc1ccccn1)C1CC1	–
CC(=O)N1CCCCN2[C@H](CO)[C@@H](c3ccc(C#Cc4ccccc4F)cc3)[C@@H]2C1	-7.5
CCS(=O)(=O)Nc1ccc2c(c1)C(=O)N(C)[C@@H]1CC[C@H](CC(=O)NCc3ccc(OC)cc3)O[C@@H]1CO2	–
COc1cccc(S(=O)(=O)Nc2ccc3c(c2)C(=O)N(C)[C@H]2CC[C@H](CC(=O)NCC4CCCCC4)O[C@@H]2CO3)c1	–
CC(=O)N1CCCCN2[C@@H](CO)[C@@H](c3ccc(-c4cccc(C(=O)N(C)C)c4)cc3)[C@@H]2C1	–
CCC(=O)N1CCCCN2[C@H](C1)[C@@H](c1ccc(-c3cccc(C#N)c3)cc1)[C@@H]2CO	–
CN1C(=O)c2cc(NC(=O)c3cnccn3)ccc2OC[C@H]2O[C@H](CC(=O)NCC3CCCCC3)CC[C@H]21	–
CC(C)NC(=O)N1[C@@H]2CNC[C@H]1C2c1ccc(-c2ccccc2)cc1 (stereo not given in full)	–
COc1ccccc1-c1ccc([C@@H]2[C@@H](C#N)N(C(=O)c3cccnc3)[C@@H]2CO)cc1	-34
O=C(c1ccc2c(c1)OCO2)N1CCCCN2[C@H](CO)[C@H](c3ccc(-c4ccccc4)cc3)[C@@H]2C1	–
OC[C@H]1[C@H](c2ccc(C#Cc3ccccc3F)cc2)[C@H]2CN(CC3CCOCC3)CCCCN21	–
OC[C@@H]1[C@H](c2ccc(C#Cc3ccccc3F)cc2)[C@@H]2CN(CC3CCOCC3)CCCCN12	–
SMILES	IDE exosite inh
Cc1ccc(-c2ccc([C@H]3[C@@H](CO)N4C(=O)CN(C(=O)NC(C)C)C[C@@H]34)cc2)cc1	–
CCC(=O)N1CCCCN2[C@@H](CO)[C@H](c3ccc(/C=C/c4ccccc4)cc3)[C@@H]2C1	-7.2
Cc1ccc(-c2ccc([C@H]3[C@H](CO)N4C(=O)CN(C(=O)NC(C)C)C[C@@H]34)cc2)cc1	–
C/C=C/c1ccc([C@H]2[C@@H](CO)N3CCCCN(S(=O)(=O)c4cccs4)C[C@@H]23)cc1	–
COc1ccccc1NC(=O)N1CCCCN2[C@@H](CO)[C@H](c3ccc(C#Cc4ccccc4)cc3)[C@@H]2C1	–
O=C(Nc1ccccc1)N1CCCCN2[C@H](CO)[C@@H](c3ccc(C#Cc4ccccc4)cc3)[C@H]2C1	–
COc1ccccc1NC(=O)N[C@@H]1CC[C@H](CCNS(=O)(=O)c2ccc(Cl)cc2)O[C@H]1CO	–
CO[C@H]1CN(C)C(=O)c2ccc(NC(=O)C3CCC3)cc2OC[C@@H](C)N(Cc2ccccn2)C[C@@H]1C	–
O=C(c1cccnc1)N1CC(=O)N2[C@H](C1)[C@H](c1ccc(-c3ccc(F)cc3)cc1)[C@@H]2CO	–
CCCC#Cc1ccc([C@@H]2[C@@H](CO)N3CCCCN(CC4CCOCC4)C[C@@H]23)cc1	–
